Several values for one entry are separate records, joined by “and”; a condition that tells them apart may be missing. Equal values may be shown once. Results filed as inconclusive are left out. Activity calls are given as the source filed them. Unless noted, the call rests on the fitted dose curve; in most records, active means well fitted curve in the direction sought with a large enough effect; inconclusive means small, poorly fitted or top-dose-only effect, or another doubt; inactive means no such curve, though single readings can be large; an effect the other way counts as inactive or inconclusive.
Key:
[1] = qHTS assay for small molecule disruptors of the mitochondrial membrane potential - 5 hr assay (AID 651755; calls by dose curve; further: nearly all actives have a fitted effect of over 40% in size; further: potency means the concentration at half of the fitted maximal effect)
Outline: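 HepG2 cells (2,000/well), attached overnight, exposed to compound 5 hr at 37C, then Mito-MPS dye 30 min. Fluorescence read for monomers (490/535 nm) and aggregates (540/590 nm).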

[2] = target: Tumor necrosis factor (Homo sapiens) (UniProt P01375); experiment: qHTS assay to identify small molecules that stimulate Tumor Necrosis Factor-alpha (TNF-alpha) secretion (AID 651757; active means well fitted curve in the direction sought with a large enough effect in the signal ratio; the % refers to the signal ratio; further: 0% is about no effect)
Outline: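 Secreted TNF-alpha from compound-treated THP-1 cells (17 hrs, 37 C) was quantified with a homogeneous time-resolved fluorescence antibody assay.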

[3] = qHTS assay to identify small molecules that stimulate interleukin-8 (IL-8) secretion (AID 651758; active means well fitted activation curve with a large enough effect in the signal ratio; the % refers to the signal ratio; further: 0% is about no effect)
Outline: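 THP-1 cells (2000/well) exposed to compound 16 h at 37 C; secreted IL-8 then detected by HTRF with cryptate- and XL665-labelled anti-IL-8 antibody pair after 1-3 h at room temperature.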

[4] = qHTS assay for environmental chemicals that activate the Aryl hydrocarbon Receptor (AhR) signaling pathway (AID 651777); conditions: 1A2-DRE human hepatoma cells, luciferase, 24 h; stronger effect = higher value; further: % of control where 0% means no effect; nearly all actives have a fitted effect of over 15% in size
Outline: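 AhR activation is scored as a rise in luciferase from a stable DRE–CYP1A2 promoter construct in human hepatoma cells. Treatment lasts 24 hr at 37 C; detection uses One-Glo after 30 min at room temperature.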

[5] = target: Peroxisome proliferator-activated receptor alpha (Homo sapiens) (UniProt Q07869); experiment: qHTS assay for small molecule agonists of the peroxisome proliferator-activated receptor alpha (PPARalpha) signaling pathway (AID 651778); conditions: PathHunter PPARalpha complementation, chemiluminescence, 6 h; stronger effect = higher value; further: % of control where 0% means no effect
Outline: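 Enzyme-fragment complementation assay in which ligand-bound PPARalpha translocates and forms an active enzyme that generates chemiluminescence. Cells were plated overnight, exposed to compound for 6 hr at 37 C, and then given detection reagent for 60 min at room temperature.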

[6] = target: Nuclear receptor ROR-gamma (Homo sapiens) (UniProt P51449); experiment: qHTS assay for small molecule antagonists of the retinoid-related orphan receptor gamma (ROR-gamma) signaling pathway (AID 651802);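 further: CHO cells with doxycycline-induced ROR-gamma expression; on the % scale 0 is the no-effect control and ±100 the full control effect; nearly all actives have a fitted effect of over 60% in size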
Outline: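 Antagonism is scored as a fall in luminescence from a RORE-luciferase reporter in CHO cells expressing ROR under a TET-inducible promoter, measured 16hr after doxycycline induction in the presence of compound.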

[7] = qHTS assay for small molecule antagonists of the retinoid-related orphan receptor gamma (ROR-gamma) signaling pathway - cell viability counter screen (AID 720652; active means well fitted curve in the direction sought with a large enough effect in the repeat runs; an effect the other way counts as inactive or inconclusive;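 further: CHO reporter cells with doxycycline-induced ROR-gamma expression; compound exposure lasted 16 hr before ATP read; on the % scale 0 is the no-effect control and ±100 the full control effect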)
Outline: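 Cytotoxicity is quantified via intracellular ATP (CellTiter-Glo luminescence) in doxycycline-induced CHO ROR response element-luciferase reporter cells treated with compound for 16 hr at 37 C, 5% CO2.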

[8] = qHTS assay for small molecule agonists of the antioxidant response element (ARE) signaling pathway measured by Nrf2-dependant transcriptional activity - cell viability counter screen (AID 720653; active means well fitted curve in the direction sought with a large enough effect in the repeat runs; an effect the other way counts as inactive or inconclusive; further: on the % scale 0 is the no-effect control and ±100 the full control effect); conditions: ARE-bla HepG2 viability, CellTiter-Glo ATP luminescence, 16 h; stronger effect = lower value
Outline: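 ARE-bla HepG2 cells treated with compounds for 16 h at 37C; this counter screen measures viability as intracellular ATP by CellTiter-Glo luminescence after 30 min at room temperature.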

[9] = qHTS Assay for Identifying Gametocytocidal Compounds (AID 743244);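 further: on the % scale 0 is the no-effect control and ±100 the full control effect; actives lower the fluorescent signal which means gametocytes are killed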; conditions: P. falciparum 3D7 stage III-V gametocytes, alamarBlue, 72 h; max response: stronger effect = lower value
Outline: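 Fluorescence at Ex 525/Em 598 nm, recorded 24 h after alamarBlue addition, reports residual metabolic activity of 3D7 gametocytes (stages III–V) following 72 h compound exposure at 37 °C, 5% CO2.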

[10] = qHTS assay for cell viability of HEK293 cells (AID 743288); conditions: ATP luminescence (CellTiter-Glo), 18 h, stronger effect = lower value; further: on the % scale 0 is the no-effect control and ±100 the full control effect; nearly all actives have a fitted effect of over 50% in size
Outline: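 Parental HEK293 cells were seeded at 2,000 cells/well, rested at least 5 h at 37 C, then exposed to compounds in DMSO for 18 h at 37 C. Viability was read as ATP-dependent luciferase luminescence after 30 min at room temperature.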

[11] = qHTS assay for cell viability of the p53RE-bla HCT-116 cell line (AID 743292); further: on the % scale 0 is the no-effect control and ±100 the full control effect; nearly all actives have a fitted effect of over 55% in size
Outline: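 Quantitative high-throughput format: compounds in DMSO were pinned onto p53RE-bla HCT-116 cells (4,000/well) and incubated 16 h at 37 C. Total intracellular ATP, read by CellTiter-Glo luminescence, reflects viable cell number.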

[12] = qHTS assay for small molecule agonists of the antioxidant response element (ARE) signaling pathway measured by Nrf2-dependant transcriptional activity (AID 720636; active means well fitted curve in the direction sought with a large enough effect in the repeat runs; an effect the other way counts as inactive or inconclusive;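 further: HepG2 cells with an ARE-driven luciferase reporter; % of control where 0% means no effect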)
Outline: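 First, ARE-luc HepG2 cells attached for 6 hr at 37 C in 1% dialyzed FBS medium. Next, compound or DMSO was added and incubated 16 hr. Finally, ONE-Glo reagent was added and luminescence measured after 30 min.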

[13] = qHTS profiling of the MIPE4 collection as inhibitors of Plasmodium falciparum (3D7) proliferation (AID 743344; call rule not given here;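 further: scaled between DMSO vehicle wells and 0.29 µM artemisinin as full inhibition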); conditions: P. falciparum 3D7 in erythrocytes, SYBR Green DNA fluorescence, 72 h; at 9.64 µM (top of the series) unless noted
Outline: (§1)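 Erythrocytes infected with P. falciparum (0.3% parasitemia, 2.5% hematocrit) incubated with compounds 72 h at 37 C, 5% CO2. Lysis with saponin/Triton buffer containing SYBR Green I, overnight at room temperature in the dark; DNA fluorescence (485/535 nm) normalised to 0.29 uM artemisinin and DMSO.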

[14] = qHTS profiling of the MIPE4 collection as inhibitors of Plasmodium falciparum (DD2) proliferation (AID 743345; call rule not given here); conditions: P. falciparum Dd2 in erythrocytes, SYBR Green DNA, 72 h; at 9.64 µM (top of the series) unless noted
Outline: as §1

[15] = qHTS profiling of the MIPE4 collection as inhibitors of Plasmodium falciparum (DD2) proliferation (Rep 2) (AID 743346; call rule not given here); conditions: P. falciparum Dd2 in erythrocytes, SYBR Green DNA, 72 h; at 9.64 µM (top of the series) unless noted
Outline: as §1

[16] = qHTS profiling of the MIPE4 collection as inhibitors of Plasmodium falciparum (HB3) proliferation (AID 743347; call rule not given here;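 further: plate controls were DMSO vehicle wells for no effect and artemisinin wells for full effect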); conditions: P. falciparum HB3 in erythrocytes, SYBR Green DNA, 72 h; at 9.64 µM (top of the series) unless noted
Outline: as §1

Chain of Peroxisome proliferator-activated receptor alpha (Homo sapiens) (Q07869 whole entry, looked up, the tested form may be a part): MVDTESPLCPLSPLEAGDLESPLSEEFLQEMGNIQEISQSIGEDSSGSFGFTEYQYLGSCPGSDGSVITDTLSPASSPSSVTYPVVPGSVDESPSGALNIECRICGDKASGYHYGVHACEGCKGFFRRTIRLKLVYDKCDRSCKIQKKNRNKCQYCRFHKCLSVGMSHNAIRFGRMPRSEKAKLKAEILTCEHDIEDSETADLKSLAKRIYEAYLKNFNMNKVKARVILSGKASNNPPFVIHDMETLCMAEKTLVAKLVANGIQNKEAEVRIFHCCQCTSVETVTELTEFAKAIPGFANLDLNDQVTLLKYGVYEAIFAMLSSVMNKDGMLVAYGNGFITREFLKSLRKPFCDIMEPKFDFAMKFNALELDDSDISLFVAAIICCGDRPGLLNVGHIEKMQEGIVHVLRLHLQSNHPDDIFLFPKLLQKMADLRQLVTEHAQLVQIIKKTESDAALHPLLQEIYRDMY
Chain of Tumor necrosis factor (Homo sapiens) (P01375 whole entry, looked up): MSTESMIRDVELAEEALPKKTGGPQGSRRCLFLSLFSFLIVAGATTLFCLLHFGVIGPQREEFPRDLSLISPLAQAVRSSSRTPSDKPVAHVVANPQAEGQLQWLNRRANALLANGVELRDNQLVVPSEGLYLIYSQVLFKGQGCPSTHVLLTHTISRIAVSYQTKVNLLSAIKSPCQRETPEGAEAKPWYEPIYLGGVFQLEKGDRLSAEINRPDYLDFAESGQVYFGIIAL
Chain of Nuclear receptor ROR-gamma (Homo sapiens) (P51449 whole entry, looked up): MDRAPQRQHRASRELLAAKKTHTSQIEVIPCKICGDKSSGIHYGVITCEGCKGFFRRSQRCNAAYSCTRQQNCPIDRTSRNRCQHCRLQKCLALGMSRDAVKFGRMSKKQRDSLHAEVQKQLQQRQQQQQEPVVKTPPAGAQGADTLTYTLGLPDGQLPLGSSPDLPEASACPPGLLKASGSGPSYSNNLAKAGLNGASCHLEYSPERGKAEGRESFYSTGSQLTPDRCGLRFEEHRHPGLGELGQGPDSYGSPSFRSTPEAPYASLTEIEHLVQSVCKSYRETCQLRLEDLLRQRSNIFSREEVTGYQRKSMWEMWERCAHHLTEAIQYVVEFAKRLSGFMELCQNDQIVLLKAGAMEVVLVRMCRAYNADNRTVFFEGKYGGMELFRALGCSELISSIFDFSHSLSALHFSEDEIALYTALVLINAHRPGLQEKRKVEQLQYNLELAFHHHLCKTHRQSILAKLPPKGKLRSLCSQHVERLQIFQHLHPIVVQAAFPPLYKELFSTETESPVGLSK

CCCCOC(=O)c1ccc(N)cc1
inactive: Potency [1] | outcome [2] | outcome [3] | activation [4] 13% | max response [5] -1.13% | outcome [6] | outcome [7] | max response [8] -19.9% | max response [9] -1.98% | max response [10] 3.29% | outcome [11]

Cc1c(C(=O)NCCO)[n+](=O)c2ccccc2n1[O-]
inactive: activation [4] -0.247% | max response [5] -1.31% | outcome [12] | max response [8] -7.99% | max response [9] 6.22% | max response [10] -4.66% | outcome [11]

CC(=O)Nc1ccccc1
inactive: outcome [2] | activation [4] -1.4% | max response [5] -5.14% | outcome [12] | outcome [7] | max response [8] -3.41% | max response [9] 9.51% | max response [10] -0.588% | outcome [11]

O=C(O)CCCCC1CCSS1 (stereo not drawn)
inactive: outcome [2] | outcome [3] | activation [4] 1.47% and -0.721% | max response [5] -5.44% and -4.99% | outcome [12] | max response [8] 10.3% and -9.69% | max response [9] 3.67% | max response [10] -11.1% and -8.74% | outcome [11]

COc1ccc(O)cc1
inactive: outcome [2] | activation [4] 0.2% | max response [5] -1.68% | outcome [12] | outcome [7] | max response [8] -1.63% | max response [9] -2.64% | max response [10] -0.79% | outcome [11]

CCN(CC)C(=O)c1cccc(C)c1
inactive: Potency [1] | outcome [2] | outcome [3] | activation [4] -1.83% and 2% | max response [5] -2.42% and -0.716% | outcome [6] | outcome [12] | outcome [7] | max response [8] -1.02% and 2.48% | max response [9] 18.7% | max response [10] 4.9% and -5.34% | outcome [11]

CC(=O)NS(=O)(=O)c1ccc(N)cc1
inactive: Potency [1] | outcome [2] | activation [4] -0.967% | max response [5] -6.08% | outcome [6] | outcome [12] | outcome [7] | max response [8] -11.8% | max response [9] 2.53% | max response [10] -3.22% | outcome [11]

FC(F)(F)C(Cl)Br (stereo not drawn)
inactive: outcome [2] | outcome [3] | activation [4] 0.539% | max response [5] -5.56% | outcome [12] | outcome [7] | max response [8] -1.89% | max response [10] 6.13% | outcome [11]

CCOC(=O)[C@H](CCc1ccccc1)N[C@@H](C)C(=O)N1Cc2cc(OC)c(OC)cc2C[C@H]1C(=O)O
inactive: max response [9] 0.618%

Cc1ccc(C(C)C)c(O)c1
inactive: activation [4] 0.149% | max response [5] -0.976% | outcome [12] | max response [8] -4.59% | max response [9] 22.6% | max response [10] -16.2% | outcome [11]

CCCCCCCCCCCCCCCCCCO
inactive: activation [4] 0.518% | max response [5] -0.423% | outcome [12] | max response [8] 2.19% | max response [9] 4.31% | max response [10] -6.21%

COc1ccccc1OC(=O)Oc1ccccc1OC
inactive: max response [9] 1.99%

O=C(c1ccccc1)C(O)c1ccccc1 (stereo not drawn)
inactive: outcome [2] | activation [4] -1.25% and 2.53% | max response [5] -1.85% and -1.14% | outcome [6] | outcome [12] | outcome [7] | max response [8] -4.04% and -7.26% | max response [9] 0.61% | max response [10] 0.203% and -6.25% | outcome [11]

O=C1c2cccc(O)c2C(=O)c2c(O)cccc21
inactive: outcome [2] | activation [4] 5.57% | max response [5] -5.75% | outcome [6] | outcome [7] | max response [9] 2.37% | max response [10] -10.2% | outcome [11]
active: Potency [1] 7.5 µM

O=C(O)CCC(=O)O
inactive: max response [9] 4.69%

O=C1C(c2[nH]c3ccccc3c2O)=Nc2ccccc21
inactive: outcome [2] | max response [5] -5.35% | outcome [6] | outcome [12] | outcome [7] | max response [8] -0.733% | max response [10] 1.4% | outcome [11]

CCCCCCCC(=O)OCC(COC(=O)CCCCCCC)OC(=O)CCCCCCC
inactive: outcome [2] | activation [4] -1.98% | max response [5] 4.51% | outcome [6] | outcome [12] | outcome [7] | max response [8] 1.9% | max response [9] 1.43% | max response [10] -8.85% | outcome [11]

Nc1ccc(S(=O)(=O)c2ccc(N)cc2)cc1
91.3%: parasite growth, % of DMSO control [13]
inactive: Potency [1] | activation [4] -1.52% and 0.0487% | max response [5] -8.33% and -0.873% | outcome [6] | outcome [12] | outcome [7] | max response [8] -3.28% and -10.9% | max response [9] -3.88% | max response [10] -5.62% and -11.7% | outcome [11]
101%: parasite growth, % of control (lower = inhibition) [15]
100%: growth, % of control [16]
103%: parasite growth remaining, % of DMSO control (lower = more inhibition) [14]

O[C@@H]1CO[C@H]2[C@@H]1OC[C@@H]2O
inactive: max response [9] -6.28%

COc1ccc(C(=O)N2CCN(CC(=O)N3CCOCC3)CC2)cc1
inactive: max response [9] -4.8%

OCc1ccc(Cl)cc1Cl
inactive: max response [9] -2.07%

CCCCCCCC(=O)OCC(O)CO (stereo not drawn)
inactive: max response [9] 0.163%

From PubChem BioAssay (NCATS)
